# Experimental data from PubChem BioAssay (NCATS).
# Several values for one entry are separate records, joined by “and”; a condition that tells them apart may be missing. Equal entries are not always repeated. Results filed as inconclusive are left out. Activity calls are given as the source filed them. Calls follow the shape of the dose curve; as a rule, active = well fitted curve in the direction sought with a large enough effect; inconclusive = small, poorly fitted or top-dose-only effect, or another doubt; inactive = no such curve, though single readings can be large; an effect the other way counts as inactive or inconclusive. Where a SMILES comes first, the peptide text is derived from it. The star is where a group is joined. Cbz = O=C(OCc1ccccc1)*; CH2Cl = ClC*
# Assay: Primary qHTS for inhibitors of nuclear receptor binding SET domain protein 2 (NSD2) in an isogenic RCH-ACV NSD2 p.E1099K mutant (9B) (AID 1645876)
# Details: RCH-ACV NSD2 E1099K (9B) viability, CellTiter-Glo, 72 h; series mostly up to 44.9 µM
# Also: nearly all actives have a fitted effect of over 70% in size.
# Potency is read from the fitted curve at half-maximal effect.
row,SMILES,Potency
1,C=C1C(=O)OC2/C=C(\C)CC/C=C(\C)CC(OC(C)=O)C12 (centres undefined),12.9 µM (active)
2,Cc1cc(C(=O)Nc2cc(Oc3ccc4nc(NC(=O)C5CC5)cn4n3)ccc2C)n(C)n1,13.2 µM (active)
3,CC(=O)OC1[C@H]2[C@@H](C[C@@H](C)[C@@H]3C=CC(=O)[C@@]13C)OC(=O)[C@@H]2C (some centres undefined),10.3 µM (active)
4,Cc1cc(-c2nc3cc(F)ccc3s2)ccc1NC(=O)[C@@H](N)CCCCN,5.25 µM (active)
5,Cn1cc(-c2cnn3c(N)c(Br)c([C@@H]4CCCNC4)nc23)cn1,1.15 µM (active) and 3.72 µM (active)
6,C=C1CC(=O)C2OC2(C)CC2OC(=O)C(=C)C2C(O)C1OC(=O)/C(C)=C\C (centres undefined),3.19 µM (active)
7,COc1cccc(NCCC2(c3ccccc3)CC(C)(C)OC(C)(C)C2)c1,inactive
8,O=c1cc(NCCCN[C@@H]2CCOc3c(Br)cc(Br)cc32)[nH]c2ccsc12,20.5 µM (active)
9,C=C(C(=O)O[C@H]1C/C(C)=C/CC/C(CO)=C/[C@H]2OC(=O)C(=C)[C@H]12)C(O)CO (some centres undefined),7.13 µM (active)
10,Cn1ccc(NC(=O)c2cc(Oc3ccc(C(=O)N4CCC4)c(F)c3)c3c(c2)OC(C)(C)C3)n1,inactive
11,CC(C)(C)[C@H](NC(=O)c1ccc(N)c(Cl)c1)C(=O)N1CCC[C@H]1C(=O)N[C@H](C#N)CC(=O)O,inactive

# Assay: Primary qHTS for inhibitors of nuclear receptor binding SET domain protein 2 (NSD2) in an RCH-ACV wild type WT cells (2C) (AID 1645877)
# Details: RCH-ACV (leukaemia line) NSD2 WT (2C) viability, CellTiter-Glo, 72 h; series mostly up to 44.9 µM
row,SMILES,Potency
1,CC1CCCC(O)CC(=O)c2c(O)cc(O)cc2CC(=O)O1 (centres undefined),5.05 µM (active)
2,Cn1cc(-c2cnn3c(N)c(Br)c(C4CCCNC4)nc23)cn1 (centres undefined),1.05 µM (active)
3,C=C1C(=O)OC2CC(C)C(CCC(C)=O)=CCC12 (centres undefined),12.9 µM (active)
4,C=C1CC2OC(=O)C(=C)C2C(O)/C=C(\C)CCC1O (centres undefined),16.3 µM (active)
5,CN(C)CCC(CSc1ccccc1)Nc1ccc(S(=O)(=O)NC(=O)c2ccc(N3CCN(Cc4ccccc4-c4ccc(Cl)cc4)CC3)cc2)cc1[N+](=O)[O-] (centres undefined),0.515 µM (active)
6,C=C1C(=O)O[C@@H]2[C@H]1CC[C@H](C)[C@]1(CCC(=O)O1)C2(C)O (some centres undefined),14.5 µM (active)
7,C/C(=C\CO[C@@H]1O[C@H](CO[C@H]2OC[C@](O)(CO)[C@H]2O)[C@@H](O)[C@H](O)[C@H]1O)C(C)(C)O,inactive
8,CNc1nc(NCc2ccc(NS(C)(=O)=O)cc2Cl)cc(-c2ccccn2)n1,7.28 µM (active)
9,C=C1CC[C@@H]2[C@](C)(CO)[C@H](O)CC[C@@]2(C)[C@@H]1C/C=C1/C(=O)OCC1O (some centres undefined),7.28 µM (active)
10,CC(C)Oc1ccc(-c2cnc3c(-c4ccnc5ccccc45)cnn3c2)cc1,inactive
11,CC(C)C[C@H](NC(=O)CNC(=O)OCc1ccccc1)C(=O)N[C@@H](Cc1ccccc1)C(=O)CCl (Cbz-Gly-Leu-Phe-CH2Cl),3.65 µM (active)
12,COc1ccc(-n2c(SCCCN3C(=O)c4cccc5cccc(c45)C3=O)nnc2-c2ccncc2)cc1,inactive
13,CCN1CCN(Cc2ccc(NC(=O)c3ccc(C)c(Oc4ccnc5[nH]ccc45)c3)cc2C(F)(F)F)CC1,0.713 µM (active)
14,C=C1/C(=C/C=C2\CCC[C@]3(C)[C@@H]([C@H](C)CC[C@@H](O)C(C)(C)O)CC[C@@H]23)C[C@@H](O)C[C@@H]1O,10.3 µM (active)
15,C=C1CC[C@@H]2[C@](C)(CO)[C@H](O)CC[C@@]2(C)[C@@H]1CC(=O)C1=CCOC1=O,inactive
16,O=C(Nc1ccnc(NC(=O)C2CC2)c1)c1c(Cl)cccc1Cl,2.95 µM (active)
17,CC1CCCC[C@H]2C(=O)C=C[C@H](O)[C@@H]2CC(=O)O1 (some centres undefined),2.05 µM (active)
18,Cc1cc2c(c(=O)o1)C=C1CC[C@H]([C@H](C)Cn3cnc(=N)c4[nH]cnc43)C[C@@H]1O2,inactive
19,O=C(Nc1ccccc1Cl)c1cnc2ccc(C3CCNCC3)cn12,2.3 µM (active)

row,SMILES,Potency
1,CC(C)/C=C1\NC(=O)C(C(C)C)n2c1nc1ccccc1c2=O (centres undefined),inactive
2,COc1ccc2c(c1O[C@H]1CCNC1)CCC2,inactive
3,C=C1C(=O)O[C@@H]2C[C@@]3(C)C[C@@H](O)C[C@H](C)C3=C[C@H]12,5.15 µM (active)
4,C=C[C@@]1(C)CCC2C(=CCC3[C@]2(C)CCC[C@@]3(C)C(=O)O)C1 (some centres undefined),inactive
5,O=c1ccc2ccc(OCCCCN3CCN(c4cccc5sccc45)CC3)cc2[nH]1,16.3 µM (active)
6,Cc1c(F)ccc(C(=O)Nc2cc([N+](=O)[O-])ccc2N2CCN(C)CC2)c1Cl,inactive
7,Cn1ncc(Cl)c1-c1cc(C(=O)N[C@H](CN)Cc2ccc(F)c(F)c2)oc1Cl,0.515 µM (active)
8,CN(CC1COCCO1)S(=O)(=O)Nc1ccc2ccc3ncc(-c4cnn(C)c4)cc3c(=O)c2c1 (centres undefined),9.16 µM (active)
9,C=C1C(=O)OC2/C=C(\C)CC/C=C(\C)CC(OC(C)=O)C12 (centres undefined),6.49 µM (active)
10,Cc1cc(C(=O)Nc2cc(Oc3ccc4nc(NC(=O)C5CC5)cn4n3)ccc2C)n(C)n1,9.34 µM (active)
11,CC(=O)OC1[C@H]2[C@@H](C[C@@H](C)[C@@H]3C=CC(=O)[C@@]13C)OC(=O)[C@@H]2C (some centres undefined),7.28 µM (active)
12,Cc1cc(-c2nc3cc(F)ccc3s2)ccc1NC(=O)[C@@H](N)CCCCN,4.17 µM (active)
13,Cn1cc(-c2cnn3c(N)c(Br)c([C@@H]4CCCNC4)nc23)cn1,1.15 µM (active) and 4.17 µM (active)
14,C=C1CC(=O)C2OC2(C)CC2OC(=O)C(=C)C2C(O)C1OC(=O)/C(C)=C\C (centres undefined),2.01 µM (active)
15,COc1cccc(NCCC2(c3ccccc3)CC(C)(C)OC(C)(C)C2)c1,inactive
16,O=c1cc(NCCCN[C@@H]2CCOc3c(Br)cc(Br)cc32)[nH]c2ccsc12,20.5 µM (active)
17,C=C(C(=O)O[C@H]1C/C(C)=C/CC/C(CO)=C/[C@H]2OC(=O)C(=C)[C@H]12)C(O)CO (some centres undefined),2.84 µM (active)
18,Cn1ccc(NC(=O)c2cc(Oc3ccc(C(=O)N4CCC4)c(F)c3)c3c(c2)OC(C)(C)C3)n1,inactive
19,CC(C)(C)[C@H](NC(=O)c1ccc(N)c(Cl)c1)C(=O)N1CCC[C@H]1C(=O)N[C@H](C#N)CC(=O)O,inactive
